Results filed as inconclusive are left out. Calls of active or inactive are those of the source. Calls follow the shape of the dose curve; as a rule, active = well fitted cell-killing curve with a large enough effect; inconclusive = small, poorly fitted or top-dose-only effect, or effect the other way; inactive = no such curve, though single readings can be large or run the other way.
System: PA-1
Test: Confirmatory qHTS for gynecologic anti-cancer compounds from libraries of approved drugs and bioactive compounds; also: nearly all actives have a fitted effect of over 55% in size
Details: gynecologic cancer cell panel viability, ATPlite luminescence, 48 h; series mostly up to 57.6 µM
Procedure, shortened: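 IC50 values derive from an ATPlite ATP-content luminescence assay following 48 h treatment at 37 C. Each compound ran as an 11-concentration, threefold series (57.5 uM to 0.977 nM); HEK 293T served as control line for selectivity index.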
Potency is read from the fitted curve at half-maximal effect.

Compound	Potency
COc1cc2nccc(Oc3ccc(NC(=O)C4(C(=O)Nc5ccc(F)cc5)CC4)cc3)c2cc1OC	10.9 µM (active)
C[C@]12CCC(=O)C=C1CC[C@@H]1[C@@H]2[C@@H](O)C[C@@]2(C)[C@H]1CC[C@]2(O)C(=O)CO	21.7 µM (active)
Cc1cc(CN2CCN(c3c(Br)cnc4nc(-c5ccc(N6CCN(C)CC6)cc5)[nH]c34)CC2)no1	17.2 µM (active)
COc1ccccc1N1CCN(CC(O)COc2cccc3ccccc23)CC1 (configuration not stated)	inactive
COc1cccc2cc(-c3nc(C4CCC(C(=O)O)CC4)n4ncnc(N)c34)[nH]c12 (configuration not stated)	9.68 µM (active)
O=c1[nH]c(=O)n([C@H]2C[C@H](O)[C@@H](CO)O2)cc1C(F)(F)F	1.93 µM (active)
CCc1c2c(nc3ccc(OC(=O)N4CCC(N5CCCCC5)CC4)cc13)-c1cc3c(c(=O)n1C2)COC(=O)[C@]3(O)CC	7.69 µM (active)
COCCOc1ccc2c(c1)ncn2-c1ccc2cccc(N3CCC(N)CC3)c2n1	4.85 µM (active)
CCCCc1oc2ccccc2c1C(=O)c1cc(I)c(OCCN(CC)CC)c(I)c1	39.8 µM (active)
CC(C)C[C@H](NC(=O)[C@@H](NC(=O)c1cccc(-c2ccccc2)n1)[C@@H](C)O)B(O)O	0.0385 µM (active)
CCC(=O)N1CCN(c2ccc(-n3c(=O)ccc4cnc5ccc(-c6cnc7ccccc7c6)cc5c43)cc2C(F)(F)F)CC1	0.627 µM (active)
COc1ccc(CCC(=O)c2c(O)cc(O[C@@H]3O[C@H](CO)[C@@H](O)[C@H](O)[C@H]3O[C@@H]3O[C@@H](C)[C@H](O)[C@@H](O)[C@H]3O)cc2O)cc1O	inactive

Source: PubChem BioAssay AID1345085 (National Center for Advancing Translational Sciences (NCATS), 2018)
